# D1 PAM: potentiators of human D1 dopamine receptor. P21728. HEK293 TREx D1 cells, calcium flux, dopamine EC20 potentiation. potentiation, % at 10 µM. 0.036% of 360,000 active; in the data active = potentiation above about 30%; note: 0% is about no effect
# Target sequence (P21728 whole entry, looked up): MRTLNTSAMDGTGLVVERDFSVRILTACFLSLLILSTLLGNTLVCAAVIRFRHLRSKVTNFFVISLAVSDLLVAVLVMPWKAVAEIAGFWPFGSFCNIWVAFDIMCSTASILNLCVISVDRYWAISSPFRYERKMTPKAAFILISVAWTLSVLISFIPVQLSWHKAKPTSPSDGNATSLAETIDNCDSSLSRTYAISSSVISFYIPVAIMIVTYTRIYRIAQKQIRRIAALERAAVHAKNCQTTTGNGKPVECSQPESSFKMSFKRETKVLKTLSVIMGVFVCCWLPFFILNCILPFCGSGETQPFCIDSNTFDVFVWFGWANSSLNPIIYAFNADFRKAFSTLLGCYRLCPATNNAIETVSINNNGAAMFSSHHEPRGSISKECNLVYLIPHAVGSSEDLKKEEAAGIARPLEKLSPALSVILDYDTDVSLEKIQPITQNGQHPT
# TRHR ag: activates the human TRH receptor. P34981. TRHR cells, calcium flux fluo-8, FDSS agonist mode. activation, % at 2 µM. 0.18% of 360,000 active. AID 493084; note: 0% is about no effect
#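 Steps: seed TRHR cells overnight; add fluo-8 no-wash Ca dye, RT 30 min–1.5 h; record 10 s baseline; pin-transfer compounds; monitor fluorescence 1 cycle/s for the agonist window. Calcium increases flag candidate agonists.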
# D1 antag: blocks dopamine activation of the human D1 receptor | P21728 | HEK293 TREx D1 cells, calcium flux, dopamine EC80; stronger effect = lower value | activity change, negative = inhibition, % at 10 µM | 3.2% of 360,000 active | AID 504652; in the data active = activity change below about -30%; note: % is set by controls: 0 for no effect and ±100 for the full control effect
#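 Allosteric or orthosteric antagonism assessed as attenuation of the calcium response to EC80 dopamine, added 180 s after compound, in induced HEK293 Trex D1 cells loaded with no-wash calcium dye.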
# TRHR enhancer: allosterically enhances the human TRH receptor; TRHR cells, fluo-8 calcium fluorescence, EC20 TRH enhancement; enhancement, % at 2 µM; 0.66% of 360,000 active; AID 493056; in the data active = enhancement above about 30%; note: 0% is about no effect
#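 Enhancer read-out: after compound pinning and an initial kinetic agonist-mode read, an EC20 of TRH (10 nM final) was injected and fluo-8 calcium signal (Ex 480/Em 530) followed at 1 s/cycle for 100 cycles in TRHR-expressing cells.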
# D1 ag: activates the human D1 dopamine receptor. P21728. 1% of 360,000 active. activation, % at 2 µM. HEK293 T-REx D1 cells, calcium flux, agonist mode; note: 0% is about no effect
#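 Inducible HEK293 T-REx D1 cells, force-coupled to calcium signalling, were plated at 4000 cells/well with tetracycline and held overnight at 30 C. After no-wash calcium dye loading, compound-evoked calcium rise over 180 s flagged agonists.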
# The depositor's hits bear a star; / = no result given; ! = not active in a repeat. Compounds with a hit are over-represented: about 4.6% of the library has one in this group of screens. Cut-off read from the data, not from the text of the source, unless noted: active = activation above about 30%; inactive = the rest.
SMILES,D1 PAM,TRHR ag,D1 antag,TRHR enhancer,D1 ag
COCCN(C(=S)Nc1cccc(C)c1C)C(C)c1ccco1 (stereo unspecified),-6,0,18,-8,2
O=C(C1=C[C@H](c2csc3ccccc23)C[C@H](OCc2ccc(CO)cc2)O1)N1CCN(Cc2ccc3c(c2)OCO3)CC1,4,1,-34*,-6,0
C/C(=N\NC(=O)Cc1cccn1C)c1ccc2ccccc2c1,-8,0,-36*,6,2
CC(C)(C)c1ccc(O)c(N=Cc2cc(Br)ccc2O)c1,1,3,13,2,11
C#CCOCCOCCOCCNc1nc(N2CCN(C(=O)CCCCCCCCCCNC(=O)Cn3cc(CCCCCN)nn3)CC2)nc(N2CCN(C(=O)CCCCCCCCCCNC(=O)[C@H]([C@@H](C)CC)n3cc(CCCCCN)nn3)CC2)n1,20,9,110,4,43*
Cc1ccc2nc(NC(=O)COC(=O)c3ccco3)sc2c1,-8,0,-6,2,1
CC1=C(C#N)C(NC(=O)c2cccc(Cl)c2)(C(F)(F)F)C(=O)N1 (stereo unspecified),0,0,-31*!,-6,0
Cc1c(NC(=O)c2ccccc2F)cccc1-c1nc2cccnc2s1,-2,-1,-80*,11,-1
COC(=O)C1=C(C)N(Cc2ccccc2)C(=O)N[C@H]1c1ccccc1,-6,0,-6,7,100*
Cc1cccc(-c2nc(NCCCN3CCOCC3)c3ccccc3n2)c1,3,-1,-7,9,50*
O=C1CC(c2cccc(O)c2)Oc2ccccc21 (stereo unspecified),-6,0,-32*,3,3
CC(C)COc1ccc(C(=O)Nc2onc3c2CCCC3)cc1,-1,-1,-45*,-2,10
CSCC[C@H](NC(=O)OC(C)(C)C)c1nnc(SCc2cccc(F)c2)o1,-4,1,-28,3,3
Cc1cc(Cl)c2ccc3ccccc3c2n1,-1,1,-2,-10,2
CC(=O)N1c2ccccc2C(=O)C1N1CCN(c2ccc(F)cc2)CC1 (stereo unspecified),-6,0,-46*,0,2
Cc1ccc(C(=O)O)cc1NC(=O)CSc1ncnc2sc3c(c12)CCC3,-3,0,6,18,3
CC(=O)N1N=C(c2ccc(NS(=O)(=O)c3ccccc3)cc2)CC1c1ccco1 (stereo unspecified),0,0,-36*,-4,0
COc1cccc2c1C(=O)c1c(O)c3c(c(O)c1C2=O)C[C@@](O)(C(C)=O)C[C@@H]3O[C@H]1C[C@H](N)[C@H](O)[C@H](C)O1,-3,20,12,-2,44*
c1cc2c(cc1C1CCCCC1)c1c3n2CCCNC3CCC1 (stereo unspecified),18,-1,-7,-2,122*
N#Cc1ccc(Sc2ccccn2)c([N+](=O)[O-])c1,-2,1,-60*,2,4
O=C(/C=C/c1ccc2c(c1)OCCO2)N1CCN(c2ccc(F)cc2)CC1,-7,0,7,1,1
Cn1c2ccc(F)cc2c2ncn(CC3CCCO3)c(=O)c21 (stereo unspecified),0,-1,-4,-5,-1
Cc1ccc(/C(O)=C2\C(=O)C(=O)N(C)C2c2ccc([N+](=O)[O-])cc2)cc1 (stereo unspecified),-5,0,9,0,2
O=C(CN(c1ccccn1)S(=O)(=O)c1ccc(F)cc1)Nc1ccccc1,-5,0,6,-8,0
Cc1ccc(C23CC4CC(CC(NC(=O)NCCN(C)C)(C4)C2)C3)cc1,-5,0,10,-2,6
SMILES,D1 PAM,TRHR ag,D1 antag,TRHR enhancer,D1 ag
CN(C)C(CNC(=O)c1ccccc1OCc1ccc(Cl)cc1)c1ccco1 (stereo unspecified),-13,0,-1,-13,3
COc1ccc(/C=N/n2cc(-c3ccc(OC)cc3)nc2N)cc1,2,1,-38*,0,-1
COc1ccc2c(CNCc3ccc(Cl)cc3)c(C(=O)O)n(Cc3ccccc3C)c2c1,6,0,11,0,-1
CC(=O)Nc1ccc(NC(=O)c2ccccc2CCc2ccccc2)cc1,-12,-1,-31*,0,4
CCOC(=O)c1cncc(C#CCOC(=O)Nc2ccc(OC(F)(F)F)cc2)c1,-8,1,-34*,-13,26
Cc1ccc(NC(=O)CN(C)C(=O)Cn2c(=O)oc3ccccc32)cc1,-1,2,-1,31*,0
CCCn1c(CCC(=O)Nc2cccc(CC)c2)nc2cccnc21,-4,-1,-9,6,0
C=C(C)COc1ccc(-c2[nH]ncc2Oc2cccc(OC)c2)c(O)c1,-4,0,-39*,2,5
CCc1noc(C)c1C(=O)N1CCN(S(=O)(=O)c2ccc(Br)cc2)CC1,-7,-1,-72*,0,-3
COc1ccc(C)c2sc(N3CCCC3)nc12,-2,0,-37*,13,0
COc1ccc(Cl)cc1S(=O)(=O)N1CCC(C(=O)NCCc2ccccc2)CC1,-5,0,3,-7,1
CCOc1ccc(-c2cccc(NS(=O)(=O)c3ccc(C)s3)c2)nn1,1,0,1,1,0
CC(C)NC(=O)CCC(=O)N1Cc2ccccc2Oc2ncccc21,-2,-1,-2,-4,4
O=C(COc1ccc(C(=O)c2ccccc2)cc1)NC1CCCCCC1,-1,1,-19,2,12
CC1(c2ccc(OC(F)F)cc2)NC(=O)N(CC(=O)Nc2cccnc2Cl)C1=O (stereo unspecified),5,6,-62*,7,73*
O=C(NCCc1csc(-c2cccc(F)c2)n1)c1cccs1,-5,0,-62*,-3,6
O=C(O)C1CC(=O)N(Cc2ccccc2)C1 (stereo unspecified),-12,2,-22,5,1
COCCN(CC(=O)Nc1ccccc1C(F)(F)F)C(=O)c1ccc(-n2cccn2)cc1,/,0,-13,6,2
COc1ccc(C)cc1NC(=O)C(=O)NCC(c1cccnc1)N1CCN(c2ccccc2F)CC1 (stereo unspecified),-2,0,-34*,-3,3
CCOC(=O)C1CCN(C(=O)c2ccc(N3CCOCC3)c([N+](=O)[O-])c2)CC1,-5,-1,-12,-1,1
CC(=O)N/C(=C\c1ccccc1)C(=O)OCC(=O)NC(=O)c1ccccc1,-1,0,0,-9,1
COc1cc2[nH]c(=S)n(C3CC3)c(=O)c2cc1OC,0,0,-31*,2,3
Cc1ccc(Sc2ncccc2[N+](=O)[O-])cc1,-3,0,-17,7,6
O=C(NCc1ccccc1)C(c1ccco1)N(C(=O)c1csnn1)C1CC1 (stereo unspecified),-6,0,-2,-8,-2

# Screening data deposited in PubChem by National Center for Advancing Translational Sciences (NCATS).
